These results are taken from PubChem BioAssay (NCI).

Where “and” joins values, the source holds several entries; their conditions need not be identical. Equal values may be shown once. About 83,000 compounds went through this panel and 20% of them were active in at least one assay; those are over-represented in the sample as a whole.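 Note: values are percent growth. 100 is the growth of untreated cells, values between 100 and 0 indicate rising inhibition; between -100 and 0 indicates cell death.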 Calls of active or inactive are those of the source. How the source made its calls: active means growth percent below 10; inactive means the rest.

The subject of the assay is MDA-MB-468 breast. The experiment in a line: NCI-60 one-dose screen, 48 h (100 = growth as untreated, 0 = no growth, -100 = all killed). Particulars: 10 µM unless noted.
`NS(=O)(=O)c1ccc(NCC(=O)Nc2ccc(-c3nc4ccccc4s3)cc2)cc1`: the growth is 4.26% (active).
Consider `CC(C)c1ccc(C(=O)Nc2nc3ccc(O)c(CN(C)C)c3s2)cc1`, for which the growth was 77.1% (inactive).
For `Brc1ccc(-c2nc3ccccc3s2)cc1`, the growth is 93% (inactive).
Take `CS(=O)(=O)c1ccc(/C(=N/NC(N)=S)c2ccc(F)cc2)cc1`: the growth was 88.2% (inactive).
Turning to `CC(C)(C)c1nc(-c2ccc(O)c(O)c2)cs1`, the growth was 53.5% (inactive).
As for `Nn1c(CN2CCN(c3cc4c(cc3F)c(=O)c(C(=O)O)cn4C3CC3)CC2)n[nH]c1=S`, the growth was 99.2% (inactive).
Consider `CC[C@@H]1NC(=O)[C@H]([C@H](O)[C@H](C)C/C=C/c2ccc(CN3C(=O)C(C)=C(C)C3=O)cc2)N(C)C(=O)[C@H](C(C)C)N(C)C(=O)[C@H](CC(C)C)N(C)C(=O)[C@H](CC(C)C)N(C)C(=O)[C@@H](C)NC(=O)[C@H](C)NC(=O)[C@H](CC(C)C)N(C)C(=O)[C@H](C(C)C)NC(=O)[C@H](CC(C)C)N(C)C(=O)CN(C)C1=O`, for which the growth is 53.1% (inactive).
As to `OB(O)c1cccc(-c2nc3ccc4[nH]ncc4c3c3c2CCCC3)c1`, the growth was 59.3% (inactive).
As to `CC/C=C1/C(=O)C=C[C@@H]1C/C=C\CCCC(=O)O`, the growth is 73.5% (inactive).
As for `O=C1/C(=C/c2ccccc2)CCC/C1=C\c1ccccc1`, the figure is 63.2% (inactive); as for `CCN1C(=O)N(CC)C2C1NN=c1s/c(=C\c3ccc(F)cc3)c(=O)n12` (stereo not given), 11.9% (inactive); as for `CC1=C(C)C(=O)C(Nc2ccc3c(c2)OCCO3)=C(Br)C1=O`, 28.1% (inactive).
Consider `Cc1ccc(NC(=O)c2ccc(CN3CCOCC3)c(C(F)(F)F)c2)cc1Oc1ccc(-c2[nH]nc3ncnc(N)c23)cc1`, for which the growth was 96.8% (inactive).
Under `O=C(NNC(=S)Nc1ccccc1)c1ccc(Nc2ncnc3c2cnn3-c2cccc(Br)c2)cc1` stands 101% (inactive).
As for `Cc1cc(C)n(-c2nnc3n2N=C(c2ccc(-c4ccccc4)cc2)CS3)n1`, the growth is -5.89% (active).
For the compound `COc1cc2cc(C(=O)Nc3ccccc3)c(N)nc2cc1OC`, the growth is -81.5% (active).
With `CC(C)C[C@H](NC(=O)Cn1ccc2ccccc2c1=O)B(O)O`, the growth is 0.399% (active).
With `Cc1cn(C)cn1`, the growth is 112% (inactive).
As for `CCc1cc(OC(=O)N2CCC(N3CCCCC3)CC2)ccc1Nc1cc(-c2ccc(-n3cccn3)cc2)[nH]n1`, the figure is 84.4% (inactive).
With `CCN(CC)CCCC(C)N=c1cc(Nc2cc(=NC(C)CCCN(CC)CC)c3cc(OC)ccc3o2)oc2ccc(OC)cc12` (stereo not given), the growth is -76.8% (active).
Turning to `Nc1ccc2c3c(cccc13)-c1ccccc1-2`, the growth was 88.6% (inactive).
Under `FC(F)(F)c1ccc(-c2cnc(Cl)nc2NC2CCCCCC2)cc1` stands -4.8% (active); under `CC(C)CNC(=O)c1ccccc1C(=O)NC1(C(=O)NCC(C)C)CCCC1`, 101% (inactive) and 121% (inactive).
Regarding `C/C(=N\Nc1ccc(Cl)cn1)c1ccccn1`, the growth was -41% (active).
For the compound `CNC(=O)c1ccc(C)c(-n2c(C)cc(OCc3ccc(F)cc3F)c(Br)c2=O)c1`, the growth is 53.4% (inactive) and 63.5% (inactive).
As for `O=C1OC(c2ccccc2)C(O)=C1c1ccccc1` (stereo not given), the figure is 108% (inactive); as for `Cc1nc(C)c(C)nc1C`, 106% (inactive).
Consider `N#C/C(=C\c1ccc(-c2ccc(Cl)c(Cl)c2)o1)C(=O)Nc1ncc(Cc2ccc(Cl)cc2)s1`, for which the growth was 22.1% (inactive).
Turning to `COc1cc(NC(=O)c2cccc(-c3cc(=O)c4c(O)c(OC)c(OC)cc4o3)c2)cc(OC)c1OC`, the growth is 59.9% (inactive).
For the compound `NC1C2CCC1CN(c1cnc(C(=O)Nc3cc(F)cc4cccnc34)cn1)C2` (stereo not given), the growth was -4.02% (active).
Consider `Cc1ccc(CNc2c3ccccc3nc3ccccc23)cc1`, for which the growth is 7.18% (active).
As for `Cc1cccc(C(=O)O)n1`, the growth is 111% (inactive).
Under `CCOC(=O)Cc1cc(Br)c(OCc2ccccc2)c(Br)c1` stands 110% (inactive); under `O=c1[nH]c(=O)[nH]c(=S)[nH]1`, 95.8% (inactive).
As for `O=CN1N=C(c2ccc(F)cc2)CC1c1cccc(Nc2ccnc3cc(C(F)(F)F)ccc23)c1` (stereo not given), the figure is 29.2% (inactive); as for `Cc1cc(=O)[nH]n1-c1cc(Cl)ccc1N`, 110% (inactive).
As for `COc1ccc(-c2cc(C(=O)Nc3ccc(Br)cc3)nc3[nH]c(=O)sc23)cc1`, the figure is 33.2% (inactive); as for `Cc1ccccc1OCC(O)COc1ccccc1C`, 105% (inactive); as for `CCOC(=O)c1cc(C(=O)c2ccc(OC)c(OC)c2)n2c1ccc1ccccc12`, 97% (inactive).
With `O=C1c2ccccc2C(=O)c2c(NCCNCCO)ccc(NCCNCCO)c21`, the growth is -71.9% (active) and -54.1% (active) and -20.9% (active).
